Test results: PubChem BioAssay (NCATS)
Results filed as inconclusive are left out. A number with no mark means an inactive call. Active and inactive are the calls of the source. Calls follow the shape of the dose curve; as a rule, active = well fitted cell-killing curve with a large enough effect; inconclusive = small, poorly fitted or top-dose-only effect; inactive = no such curve, though single readings can be large or run the other way. Non-standard residues stand in square brackets, D forms with d. Residues, ends and D or L forms follow the SMILES beside them. *: point of attachment. Nva = CCC[C@H](N)C(=O)O; Cbz = O=C(OCc1ccccc1)*

test: qHTS of pediatric cancer cell lines to identify multiple opportunities for drug repurposing: Primary screen for NB1643 cells (AID 1347099); settings: NB1643 neuroblastoma viability, CellTiter-Glo luminescence, 48 h; series mostly up to 46 µM; activity change, negative = cytotoxic: at the top concentration; also: nearly all actives have a fitted effect of over 50% in size
From the text: Drug repurposing or repositioning has been offered as a strategy for drug development in oncology programs. This approach has special potential for childhood cancers and other rare or orphan diseases, where the expected return on new drug development has been a disincentive to pharmaceuticals. […] In this project we exploit the poly-pharmacology of drugs to discover new indications via phenotypic screening of a panel of 19 well-characterized cell lines derived from solid tumors seen in children and adolescents. The goal is to identify approved drugs with previously unrecognized anticancer properties that has the potential to reveal new mechanisms and biological processes involved in carcinogenesis or drug resistance. We employed a titration-based paradigm (quantitative high-throughput screening or qHTS), where all compounds were tested at multiple concentrations for their effect on cell viability. Concentration-response curves (CRCs) were derived directly from the primary screen, and both potency and efficacy values were used to identify compounds with robust bioactivity profiles. We screened the NIH Chemical Genomics Center (NCGC) Pharmaceutical Collection (NPC) and Mechanism Interrogation Plate (MIPE) small molecule collections of approved and investigational compounds against these cell lines; and measured metabolically active cells after 48 hours of compound treatment as a proxy for cell viability. […] Assay Submitter: Nathalia J. Martinez, National Center for Advancing Translational Sciences, National Institutes of Health, Rockville, MD, USA; email: natalia.martinez@nih.gov Shen, M et al. Quantitative high-throughput phenotypic screening of pediatric cancer cell lines identifies multiple opportunities for drug repurposing. Oncotarget 2017 Dec 19;9(4):4758-4772. PMID 29435139.
The cells were obtained from University of North Carolina (UNC), Pediatric Preclinical Testing Program (PPT), and Coriell Institute (CI). qHTS cell viability assay: Cells were assayed in growth media at a density of 500-1,000 cells/well. Five microliters of cells were dispensed into 1,536-well, white, solid-bottom, TC-treated plates (Greiner Bio One) using a multidrop dispenser and incubated at 37 degrees C, 5% CO2, under a humidified atmosphere for 5 hours. Twenty-three nanoliters of compounds and controls (neutral control DMSO or positive control bortezomib at final concentration of 2.3 µM) were subsequently transferred by Kalypsys pintool. For primary screens, the MIPE collection was tested at 11-point dilutions (final concentrations range from 0.78 nM to 46 µM) and the NPC collection at 8-point dilutions (final concentrations range from 0.59 nM to 46 µM). Compounds tested in follow-up screens were assayed at 11-point dilutions. Cells were incubated for 48 hours, followed by addition of 3 µL of CellTiter-Glo (Promega). After a 15 min incubation at room temperature, samples were analyzed for luminescence intensity using a ViewLux High-throughput CCD imager equipped with clear filters.
Potency is read from the fitted curve at half-maximal effect.

SMILES | Potency | activity change, negative = cytotoxic [%]
CCC[C@@H](C=O)NC(=O)[C@H](CC(C)C)NC(=O)[C@H](CC(C)C)NC(=O)OCc1ccccc1 (Cbz-Leu-Leu-[Nva]-aldehyde) | 0.469 µM (active) | 
O=C(Nc1nnc(-c2ccco2)o1)c1cc(-c2ccccc2)nc2ccccc12 | 10.5 µM (active) | 
C=CC(=O)Nc1cc(NC(=O)c2ccc(C)c(NC(=O)c3ccno3)c2)cc(C(F)(F)F)c1 | 18.7 µM (active) | 
c1cc(CN2CCCNCCNCCCNCC2)ccc1CN1CCCNCCNCCCNCC1 |  | 1.64
COc1cc(O)c2c(c1)C1OC1C[C@H](O)[C@H](O)C(=O)C=CC[C@H](C)OC2=O (stereo not given in full) | 2.96 µM (active) | 
CC(=O)NC(CS)C(=O)O (stereo not given) |  | -11.8
C#C[C@]1(O)CC[C@@H]2[C@@H]3CCc4cc(O)ccc4[C@H]3CC[C@@]21C | 20.9 µM (active) | 
O=C(C=Cc1ccc(CN(CCO)CCc2c[nH]c3ccccc23)cc1)NO | 0.166 µM (active) | 
CCc1c(O)cc(O)c(C(=O)c2ccc(OCCN3CCOCC3)c(OC)c2)c1CC(=O)N(CCOC)CCOC | 0.935 µM (active) | 
CCC(C=C[C@@H]1OC(=O)C=C[C@H]1C)=C[C@H](C)CC=CC(C)=C[C@@H](C)C(=O)[C@@H](C)[C@H](O)[C@@H](C)CC(C)=CC(=O)O | 0.0277 µM (active) | 
CN[C@H](CC(C)C)C(=O)N[C@H]1C(=O)N[C@@H](CC(N)=O)C(=O)N[C@@H]2C(=O)N[C@H]3C(=O)N[C@H](C(=O)N[C@H](C(=O)O)c4cc(O)cc(O)c4-c4cc3ccc4O)[C@H](O)c3ccc(c(Cl)c3)Oc3cc2cc(c3O[C@@H]2O[C@H](CO)[C@@H](O)[C@H](O)[C@@H]2O[C@H]2C[C@](C)(N)[C@H](O)[C@H](C)O2)Oc2ccc(cc2Cl)[C@H]1O |  | 7.35
COc1cc2ncnc(Nc3cccc(Br)c3)c2cc1OC | 7.43 µM (active) | 
CC1(C)CC(O)CC(C)(C)N1[O] |  | 17.1
CN(N=O)C(=O)N[C@H]1C(O)OC(CO)[C@@H](O)[C@H]1O (stereo not given in full) |  | 2.68
COc1ccc2cc([S+]([O-])Cc3ncc(C)c(OC)c3C)nc2c1 |  | 0.683
COc1ccc(CCC(=O)c2c(O)cc(O[C@@H]3O[C@H](CO)[C@@H](O)[C@H](O)[C@@H]3O[C@@H]3O[C@@H](C)[C@H](O)[C@@H](O)[C@@H]3O)cc2O)cc1O | 13.2 µM (active) | 
CC(C)(N)c1ccc(-c2nc3ccccc3nc2-c2ccccc2)cc1 | 23.5 µM (active) | 
NC(=O)N1CCC(CC(=O)N2CCC([C@H]3c4ncc(Br)cc4CCc4cc(Cl)cc(Br)c43)CC2)CC1 | 14.8 µM (active) | 
COc1ccc(S(=O)(=O)Nc2cccnc2Nc2ccc(O)cc2)cc1 |  | -34.4
Cc1onc(-c2ccccc2)c1C(=O)N[C@@H]1C(=O)N2[C@@H](C(=O)O)C(C)(C)S[C@@H]12 |  | 14.4

SMILES | Potency | activity change, negative = cytotoxic [%]
Oc1ccc(-c2ccc(-c3cc(Nc4cccc(CNC5CC5)c4)n[nH]3)cc2)c(O)c1 |  | -27.4
COc1cc(C(=O)NC2CCN(C)CC2)ccc1Nc1ncc2c(n1)N(C1CCCC1)CCC(=O)N2C(C)C | 3.72 µM (active) | 
NC(=O)Nc1sc(-c2ccc(F)cc2)cc1C(N)=O | 4.69 µM (active) | 
Cc1nc(NC(=O)N2CCC[C@@H]2C(N)=O)sc1-c1ccnc(C(C)(C)C(F)(F)F)c1 | 9.35 µM (active) | 
O=C(C=CC=Cc1ccc2c(c1)OCO2)N1CCCCC1 |  | 2.89
CC(C)(O)Cn1c(NC(=O)c2ccc(-c3cn[nH]c3)s2)nc2cc(CN3CCOCC3)ccc21 | 0.743 µM (active) | 
O=C(Nc1ccc(Oc2ccnc3[nH]ccc23)c(F)c1)c1cccn(-c2ccc(F)cc2)c1=O |  | 10.6
CCCNC(=O)[C@H]1O[C@H]1C(=O)N[C@H](C(=O)N1CCC[C@@H]1C(=O)OC)C(C)CC (stereo not given in full) | 9.35 µM (active) | 
NC(=NCCCCCCN=C(N)N=C(N)Nc1ccc(Cl)cc1)N=C(N)Nc1ccc(Cl)cc1 | 5.26 µM (active) | 
COc1ccc([C@@H]2CNC(=O)C2)cc1OC1CCCC1 | 1.32 µM (active) | 
O=C(C=CC#Cc1cccc(NS(=O)(=O)c2ccccc2)c1)NO | 1.18 µM (active) | 
CC(C)C[C@H](NC(=O)[C@@H](NC(=O)c1cccc(-c2ccccc2)n1)[C@@H](C)O)B(O)O | 0.0743 µM (active) | 
Cc1[nH]c(C=C2C(=O)Nc3ccccc32)c(C)c1CCC(=O)O | 3.32 µM (active) | 
CC[C@H]1OC(=O)[C@H](C)[C@@H](O[C@H]2C[C@@](C)(OC)[C@@H](O)[C@H](C)O2)[C@H](C)[C@@H](O[C@@H]2O[C@@H](C)C[C@H](N(C)C)[C@@H]2O)[C@](C)(O)C[C@@H](C)C(=O)[C@H](C)[C@@H](O)[C@]1(C)O |  | 14.4
CCCCCCCCCCCCc1ccc(S(=O)(=O)Nc2nncs2)cc1 |  | 14.6
CN1CCc2c(c3ccccc3n2Cc2ccc(C(=O)NO)cc2)C1 | 16.6 µM (active) | 
CCC[C@H]1C[C@H](C(=O)N[C@@H]([C@@H]2O[C@@H](SC)[C@@H](O)[C@@H](O)[C@@H]2O)[C@H](C)Cl)N(C)C1 |  | 22
CCN(C(=O)c1c(O)c2c(Cl)cccc2n(C)c1=O)c1ccccc1 |  | -14.8
CC[C@]12C=CCN3CC[C@@]4(c5cc([C@@]6(C(=O)OC)C[C@H]7C[C@@H](C(C)(F)F)CN(Cc8c6[nH]c6ccccc86)C7)c(OC)cc5N(C)[C@H]4[C@@](O)(C(=O)OC)[C@H]1OC(C)=O)[C@@H]32 | 0.132 µM (active) | 
CCOC(=O)N1CCN([N+]([O-])=NOc2ccc([N+](=O)[O-])cc2C#N)CC1 | 3.72 µM (active) | 
